From PubChem
VP16 counter: counter-screen for ROR gamma inhibitors: Gal4-VP16 reporter; Drosophila S2 Gal4-VP16 UAS-luciferase, luminescence, 20 h; Potency, µM (top dose mostly 53.6 µM), for inactives: at the top dose activity, negative = inhibition, most hits filed as inhibitors; actives 3.5% (n = 310,000); AID 2546;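 also: Gal4-VP16 expression switched on by copper sulfate through the metallothionein promoter; nearly all actives have a fitted effect of over 50% in size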
RORg inh: blocks mouse ROR gamma transcriptional activity. P51450. AID 2551. actives 5.4% (n = 310,000). Drosophila S2 Gal4-RORgamma UAS-luciferase reporter, 20 h. Potency, µM (series often up to 53.6 µM), for inactives: at the highest dose activity change, negative = inhibition, usual class: inhibitors; also: nearly all actives have a fitted effect of over 60% in size
Target sequence (P51450 whole entry, looked up, the tested form may be a part): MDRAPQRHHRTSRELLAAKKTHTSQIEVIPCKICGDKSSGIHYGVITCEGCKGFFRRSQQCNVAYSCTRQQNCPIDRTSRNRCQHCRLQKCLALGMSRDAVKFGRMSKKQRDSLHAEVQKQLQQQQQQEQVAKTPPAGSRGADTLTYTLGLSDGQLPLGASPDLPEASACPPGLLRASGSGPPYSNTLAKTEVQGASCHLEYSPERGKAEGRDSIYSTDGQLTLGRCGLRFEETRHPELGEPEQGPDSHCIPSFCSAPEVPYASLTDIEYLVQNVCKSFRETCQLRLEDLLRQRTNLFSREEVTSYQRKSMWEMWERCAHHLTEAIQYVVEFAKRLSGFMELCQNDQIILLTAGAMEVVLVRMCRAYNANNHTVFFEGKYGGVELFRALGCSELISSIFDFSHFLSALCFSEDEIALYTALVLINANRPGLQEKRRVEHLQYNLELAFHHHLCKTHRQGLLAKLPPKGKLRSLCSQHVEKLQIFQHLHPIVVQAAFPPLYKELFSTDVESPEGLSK
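Schneider cells (Drosophila), stable Gal4 DBD–ROR gamma + UAS-luc; 1 hr cmpd preincubation; Cu2+ induction 700 uM final; 20 hr ambient; luminescence.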
Luc counter: counter-screen: inhibitors of Kinase-Glo firefly luciferase | Q27757 | Kinase-Glo luciferase, ATP luminescence, 8 min | Potency, µM (top dose mostly 38.3 µM), for the others: at the highest dose activity change, negative = inhibition, usual class: inhibitors | actives 0.28% (n = 200,000) | AID 1379; also: nearly all actives have a fitted effect of over 60% in size
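Luminescence was the read-out, taken after 8-minute incubation at ambient temperature. Luciferase turned over luciferin with 10 uM ATP in imidazole pH 7.2 buffer containing KCl, MgCl2, Tween 20 and BSA.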
Starred values were filed as active, the others as inactive; ? = inconclusive; . = not tested or not shown; [ ] = dose if it differs, or a comment. In the library only some 6.4% were active in any assay of this set; here they are far more common. Calls follow the shape of the dose curve; as a rule, active = well fitted curve in the direction sought with a large enough effect; inconclusive = small, poorly fitted or top-dose-only effect, or another doubt; inactive = no such curve, though single readings can be large; an effect the other way counts as inactive or inconclusive. % is scaled to controls: 0 for no effect and ±100 for the full control effect; potency is read from the fitted curve at half-maximal effect.

SMILES	VP16 counter	RORg inh	Luc counter
COc1ccc(/C=N/N2CCN(c3ccc(Cl)cc3)CC2)cc1O	-8%	28%	.
Cc1cc(C)c(NC(=O)C2CCCN(S(=O)(=O)c3c(C)noc3/C=C/N(C)C)C2)c(C)c1 (stereo not given)	5%	3%	.
CC(=O)C(Cc1ccccc1)NC(=O)CN1CCN(Cc2ccccc2)CC1 (stereo not given)	18%	10%	0%
CC(=O)c1ccc(OCC(=O)c2cc(C)n(-c3ccc4c(c3)OCO4)c2C)cc1	10µM*	?	-2%
O=c1[nH]c2sc3c(c2c(=O)n1Cc1ccccc1)CCC3	-1%	-15%[10 µM]	0%
C(/CCc1ccccc1)=N\Nc1nc2ccccc2[nH]1	-26%	11µM*	-6%
Cc1nc(S/C(=C\c2ccc(-c3ccc(C(=O)O)c(Cl)c3)o2)C(=O)O)n[nH]1	-2%	11%	.
c1ccc(-c2ccccn2)nc1	-2%	-3%	0%
O=C(NC1CC2CCC(C1)N2Cc1ccccc1)c1ccccc1Cl (stereo not given)	-13%	-9%	.
O=C1C(=O)c2ccccc2C([O-])=C1[n+]1ccccc1	-20%	-22%	.
S=C(Nc1ccccc1)N1N=CCC1c1ccccc1 (stereo not given)	7.9µM*	?	-5%
COC(=O)[C@@H](NC(=O)Nc1cccc(OC)c1)C(C)C	4%	9%	-2%
Cn1cccc1/C=C(/C#N)C(N)=S	-14%	1%	1%
Cc1cc(Cl)cc(C)c1OCCCCn1ccnc1	-29%	11µM*	-1%
Cn1c(SCC(=O)c2ccc(O)cc2O)nnc1-c1ccccc1	-2%	-34%	.
O=C(Nc1ccccc1)N1CCCN(Cc2ccccc2F)C1	-3%	-4%	-4%
COC(=O)CN1C(c2ccccc2)=Nc2ccc(Cl)cc2C1c1ccccc1 (stereo not given)	-12%	13µM*	-2%
CCOC(=O)c1ccc(NC(=S)N2CCN(S(C)(=O)=O)CC2)cc1	-4%	17%	-2%
CCOc1ccccc1NC(=S)NCc1cccn1C	20µM*	11µM*	-1%
COc1cc(/C=N/n2cnnc2)ccc1OC(=O)c1cccnc1	11µM*	?	-1%
O=C(/C=C(/c1ccc(Cl)cc1)n1cncn1)c1ccccc1	-13%	38%	6%
Cc1ccsc1C(=O)Nc1ccc(OCc2ccccc2)cc1	?	21%	.
CC1CCCCC1NC(=O)CCCn1c(=S)[nH]c2ccsc2c1=O (stereo not given)	?	18µM*	.
CCCCS(=O)(=O)/C=C\C1C2C=CC(C2)C1S(=O)(=O)CCCC (stereo not given)	1%	3%	-3%
CCCCCOC(=O)Cn1c(=O)oc2ccccc21	?	7%	-1%
SMILES	VP16 counter	RORg inh	Luc counter
C/C(Cn1nnc([N+](=O)[O-])n1)=N\NC(=O)c1ccc(O)cc1O	2.8µM*	0.5µM*	2%
c1ccc(-c2nc(-c3ccccn3)no2)cc1	2µM*	2.2µM*	3.2µM*
Cc1ccc(-c2nc(CS(=O)CC(=O)NCc3ccc(Cl)cc3)c(C)o2)cc1 (stereo not given)	0%	13µM*	7%
Cc1ccccc1Cn1c(Cc2ccccc2)nc2ccccc21	?	5.6µM*	-3%
O=C(O)C1Cc2c([nH]c3ccccc23)C(c2coc3ccccc3c2=O)N1 (stereo not given)	2%	4%	-2%
CCc1nc(N2CCN(Cc3ccc4c(c3)OCO4)CC2)c2oc3ccccc3c2n1	-29%	13µM*	2%
COCCNc1ccnc(-c2ccccc2CN(C)C)n1	-6%	14%	-4%
COc1ccc(/C=N/Nc2nc(C(=O)O)cs2)cc1	5µM*	3.5µM*	.
Cc1nn(-c2ccccc2)c(Cl)c1/C=N/NC(=O)c1ccc(NS(=O)(=O)c2cccs2)cc1	-28%	-16%	-2%
CCc1nnc(NC(=O)CSc2nnc(COc3cccc(C)c3)o2)s1	?	-107%	-1%
O=S(=O)(NC1=NCCCCC1)c1ccc2ccccc2c1	3%	34%	0%
O=C(NC(=S)NCCC1=CCCCC1)c1cccnc1	?	4µM*	0%
COc1cccc(N2CCN(c3ccc4nnc(CCC(=O)Nc5cccc(C(C)=O)c5)n4n3)CC2)c1	3%	-19%	.
